The values below come from PubChem BioAssay (NCI).

Among the test systems are NCI-H23 lung; NCI-H226 lung; NCI-H322M lung; HOP-62 NSCLC; NCI-H460 lung; HOP-92 NSCLC; NCI-H522 lung; A549/ATCC NSCLC; 786-0 renal; COLO 205 colon.
Common to all, as to test: NCI-60 one-dose screen, 48 h (100 = growth as untreated, 0 = no growth, -100 = all killed)
Holding throughout (settings): 10 µM unless noted

The panel holds about 83,000 compounds, 20% with a hit somewhere; the sample as a whole holds those more often.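 For each line, cells grew in 96-well plates with the test compound present at a single concentration for 48 hours.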 Values without a mark were called inactive. Active and inactive are the calls of the source. The calls were made as follows: active = growth percent below 10; inactive = the rest.

On to `CC(C)[C@@H]1CC[C@@H]2[C@@H]1[C@H](OC(=O)/C=C/c1ccccc1)[C@]1(C(C)C)C[C@@H](OC(=O)CO)[C@@]2(C)O1`, for which the growth in the assay with NCI-H23 lung was 83.1%; in the assay with NCI-H226 lung, 63.2%; in the assay on NCI-H322M lung, 105%; in the assay with HOP-62 NSCLC it was 87.4%; in the assay with NCI-H460 lung it was 89.3%; in the assay on HOP-92 NSCLC, 68.6%. For the same compound, the growth in the assay with NCI-H522 lung is 65.9%; with A549/ATCC NSCLC, 71.4%; in the assay on 786-0 renal, 78.1%; with COLO 205 colon it was 84.6%.

`CCn1c(-c2nonc2N)nc2c(C#CC(C)(C)O)ncc(OC[C@H]3CCCNC3)c21`: the growth with NCI-H23 lung is 78.7%; with NCI-H226 lung, 113%; in the assay on NCI-H322M lung it was 75.2%; with HOP-62 NSCLC, 73%; with NCI-H460 lung it was 56.6%; in the assay on HOP-92 NSCLC, 178%. In addition, the growth with NCI-H522 lung is 12.7%; in the assay on A549/ATCC NSCLC, 87.8%; in the assay with 786-0 renal it was 26.7%; with COLO 205 colon, 38.2%.

Turning to `COc1cc2c(cc1OCCCCCCN1CCN(c3ncnc4ccccc34)CC1)N=CC1CCCN1C2=O` (stereo not given), the growth is -26.1% (active) with NCI-H23 lung; -54.9% (active) in the assay on NCI-H226 lung; -2.96% (active) in the assay on NCI-H322M lung; -25.9% (active) in the assay with HOP-62 NSCLC; 3.48% (active) with NCI-H460 lung; -21.7% (active) in the assay with HOP-92 NSCLC. Besides, the growth with NCI-H522 lung is -55.2% (active); in the assay on A549/ATCC NSCLC, 1.08% (active); with 786-0 renal it was -10.3% (active); in the assay with COLO 205 colon it was -57.1% (active).

For the compound `COc1ccc2nc3cc(Cl)ccc3c(Nc3ccc(N(C)C)cc3)c2c1`, the growth in the assay with NCI-H23 lung is 91.9%; with NCI-H226 lung, 83.5%; in the assay with NCI-H322M lung it was 109%; with HOP-62 NSCLC it was 89.9%; with NCI-H460 lung it was 70.6%; in the assay on HOP-92 NSCLC it was 76.3%. Besides, the growth in the assay on NCI-H522 lung was 86.6%; in the assay on A549/ATCC NSCLC it was 69.3%; in the assay on 786-0 renal, 96.9%; in the assay with COLO 205 colon, 84.6%.

Turning to `O=C(N/N=C/c1ccc(Cl)cc1)c1cc(-c2cc3ccccc3o2)nn1-c1ccccc1`, the growth is 92% with NCI-H23 lung; 91.3% in the assay with NCI-H226 lung; 96.7% in the assay on NCI-H322M lung; 97.3% with HOP-62 NSCLC; 106% with NCI-H460 lung; -16.5% (active) with HOP-92 NSCLC. The growth with NCI-H522 lung is 77.9%; in the assay on A549/ATCC NSCLC it was 97.9%; in the assay on 786-0 renal, 95.1%; in the assay with COLO 205 colon, 96.1%.

For the compound `Cc1ccc(N)cc1CN1C(=O)c2ccccc2C1=O`, the growth was 105% in the assay on NCI-H23 lung; 93.1% with NCI-H226 lung; 104% in the assay with NCI-H322M lung; 97.1% in the assay with HOP-62 NSCLC; 105% with NCI-H460 lung; 86.9% in the assay on HOP-92 NSCLC. Also, the growth in the assay on NCI-H522 lung is 58.5%; with A549/ATCC NSCLC it was 105%; in the assay with 786-0 renal, 98.5%; with COLO 205 colon it was 105%.

Regarding `CCN(CCN(C)C)C(=O)CNCc1cc(C(N)=O)ccn1`, the growth is 101% with NCI-H23 lung; 89.1% in the assay on NCI-H226 lung; 106% with NCI-H322M lung; 87% in the assay on HOP-62 NSCLC; 108% in the assay with NCI-H460 lung; 87.2% in the assay with HOP-92 NSCLC. Further, the growth in the assay on NCI-H522 lung is 78.1%; in the assay on A549/ATCC NSCLC it was 72.4%; in the assay on 786-0 renal it was 103%; in the assay on COLO 205 colon it was 108%.

`CC(=O)OC1Oc2ccccc2-c2oc(=O)c(-c3cc4ccc(N(C)C)cc4oc3=O)cc21` (stereo not given): the growth with NCI-H23 lung is 36.4%; in the assay on NCI-H226 lung it was 55%; with NCI-H322M lung, 69.4%; in the assay on HOP-62 NSCLC it was 69.4%; with NCI-H460 lung, 75.4%; in the assay on HOP-92 NSCLC, -3.58% (active). The growth with NCI-H522 lung was 6.65% (active); in the assay with A549/ATCC NSCLC it was 61.2%; in the assay with 786-0 renal, 55.2%; in the assay with COLO 205 colon it was 67.3%.

In the case of `CCN1CCN(c2cc(C)nc(N(CCCNc3ccnc4cc(Cl)ccc34)Cc3ccc4c(c3)OCO4)n2)CC1`, the growth with NCI-H23 lung is 36.8%; in the assay with NCI-H226 lung, 50.7%; in the assay on NCI-H322M lung, 5.48% (active); in the assay on HOP-62 NSCLC, -38.8% (active); with NCI-H460 lung, 7.01% (active); with HOP-92 NSCLC, -24.9% (active). The growth in the assay with NCI-H522 lung was -24.5% (active); in the assay with A549/ATCC NSCLC, 11.5%; in the assay with 786-0 renal, -80.2% (active); in the assay on COLO 205 colon, -82.6% (active).

For the compound `CC(C)Nc1cc(-c2c[nH]c(C(=O)N[C@H](CO)c3cccc(Cl)c3)c2)c(Cl)cn1`, the growth in the assay on NCI-H23 lung was 19.9%; with NCI-H226 lung it was 38%; in the assay on NCI-H322M lung, 17.5%; in the assay with HOP-62 NSCLC, 28.6%; in the assay on NCI-H460 lung, 25.2%; in the assay with HOP-92 NSCLC, -18.5% (active). In addition, the growth was 22.2% in the assay with NCI-H522 lung, 14.8% with A549/ATCC NSCLC, 42.4% in the assay on 786-0 renal and -19.2% (active) in the assay with COLO 205 colon.

`CC(CCCC(=O)O)c1ccoc1` (stereo not given): the growth in the assay with NCI-H23 lung is 97.7%; with NCI-H226 lung, 102%; in the assay on NCI-H322M lung, 99.8%; with HOP-62 NSCLC, 101%; in the assay on NCI-H460 lung, 110%; with HOP-92 NSCLC, 108%. Besides, the growth is 83.2% in the assay with NCI-H522 lung, 100% in the assay with A549/ATCC NSCLC, 98.8% in the assay on 786-0 renal and 101% with COLO 205 colon.

Turning to `CNC(=O)c1cc(Oc2ccc(NC(=O)Nc3cc(C(C)(C)C)nn3-c3ccc4ncccc4c3)c(F)c2)ccn1`, the growth with NCI-H23 lung was -49.5% (active); in the assay with NCI-H226 lung, -15.9% (active); in the assay on NCI-H322M lung, -17.8% (active); in the assay on HOP-62 NSCLC it was -41.4% (active); with NCI-H460 lung, -40.8% (active); in the assay on HOP-92 NSCLC, -10.8% (active). Also, the growth with NCI-H522 lung was -47.7% (active); in the assay on A549/ATCC NSCLC, -16.1% (active); in the assay with 786-0 renal it was -16.7% (active); in the assay with COLO 205 colon, -78.1% (active).

`COc1cnc2c(c1)C(=O)c1c-2n(CCCN2CCOCC2)c(=O)c2cc(Cl)ccc12`: the growth with NCI-H23 lung is 20.6%; in the assay on NCI-H226 lung, 20.6%; in the assay with NCI-H322M lung it was 31.3%; in the assay with HOP-62 NSCLC, 4.59% (active); in the assay on NCI-H460 lung it was 3.15% (active); in the assay with HOP-92 NSCLC it was 70.4%. For the same compound, the growth is 24.3% with NCI-H522 lung, 34.9% in the assay with A549/ATCC NSCLC, -0.608% (active) in the assay with 786-0 renal and 9.49% (active) in the assay on COLO 205 colon.
